# Compound activity as filed in PubChem BioAssay.
# Insulin prom up: insulin promoter activators in MIN6 cells, imaging, high-content screening, mouse beta cells | MIN6 insulin promoter-GFP reporter; hits give high values | 190,000 compounds, 0.3% hits | z-score at 5 µM | AID 1625, 2009;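 active means z-score above 3 at 5 µM with at least 500 cells counted in the well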
# Cl transport mod: KCC2 cotransporter modulators, thallium flux, primary screen, cell-based, HEK293 KCC2, FluoZin-2 fluorescence, MLSMR; KCC2 cells, thallium flux FluoZin-2 fluorescence; B-score of Tl+ flux slope (higher = more flux/activation; lower = inhibition) at 10 µM; 190,000 compounds, 2.2% hits; AID 1456, 2008;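 active means thallium flux slope and its plate-corrected score both differing from the plate sample mean at a set confidence after two filtering rounds, in either direction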;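 further: slope of fluorescence scaled to starting intensity during 10 to 20 s after thallium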
# WT yeast gro inh: growth inhibition of WT strain, primary screen, mitochondrial fusion inhibitor project, WT and mutant strains, chemical genetic | mitochondrial fusion phenotypic screen | inhibition, % at 10 µM | 190,000 compounds, 2.1% hits | AID 1362, 2008; in the data active means inhibition above about 58%; tested in S. cerevisiae
# ROMK primary: ROMK potassium channel modulators, primary screen, cell-based, thallium flux, MLSMR library. ATP-sensitive inward rectifier potassium channel 1 (Homo sapiens), P48048. Tet-inducible ROMK, thallium flux fluorescence; actives lie on both sides. B-score at 10 µM. 130,000 compounds, 2% hits. AID 1918, 2009;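 active means signal ratio slope over the read window, or its plate-corrected B-score, at least 3 SD from the plate mean, either direction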;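 further: B-score of the F/F0 ratio slope over 7 to 12 s after thallium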
# L major viab: Leishmania major promastigote growth inhibition, primary screen; Leishmania major promastigotes, resazurin fluorescence viability; 200,000 compounds, 9% hits; inhibition, % at 10 µM; in the data active means inhibition above about 50%;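 further: promastigotes grown with compound for 44 hours at 28 °C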
# INS promoter inh: inhibitors of insulin promoter-driven GFP, primary screen, imaging, TRM-6 cells (human fetal islet line), eGFP reporter, cell count | 130,000 compounds, 0.9% hits | reporter expression induced with tamoxifen | inhibition, % at 2 µM;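 active means inhibition above the mean plus 3 SD, with well images judged a real hit on visual review, cut at about 60% in these data, passing the limit was not always enough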
# Active calls of the source: *; nt = no result given. This is a sample that favours compounds with a hit; in the whole collection about 12% have one here.
SMILES,Insulin prom up,Cl transport mod,WT yeast gro inh,ROMK primary,L major viab,INS promoter inh
O=C1C(=O)c2ccccc2C([O-])=C1[n+]1ccccc1,-0.24,-0.55,nt,nt,nt,nt
Cc1cc(C)c(OCCN(C)C)c(Cl)c1,0,-0.34,19,0.63,1,nt
Cc1nnc2n1NC(c1ccc(Cl)cc1)C(C(=O)N(C)C1CCCCC1)S2 (stereo not drawn),-1.1,nt,14,0.081,0,nt
Cc1cccc(OCCCC(=O)Nc2ccc3c(c2)OCO3)c1,-0.65,-0.43,74*,nt,2,nt
Nc1ccccc1Nc1cccc(C(F)(F)F)c1,-3.6,-0.21,18,-1.6,9,nt
CSc1sccc1/C=N/NC(=O)c1ccncc1,0.67,-1.3,-6,1,-6,-13
CSc1ccc(OC2CCN(Cc3ccccc3)CC2)cc1,-0.29,nt,63*,-2,94*,23
CCCCCCC(=O)Nc1nc(C)c(-c2csc(Nc3ccccc3OC)n2)s1,-2.2,-1,2,nt,55*,20
CCCc1cc(=O)c2ccc(OC/C(C)=N/O)cc2o1,0.06,0.29,nt,-1.3,nt,nt
Cc1ccc(Sc2ccc([N+](=O)[O-])cc2[N+](=O)[O-])nc1,-0.06,-0.64,17,-0.91,58*,-17
CCC(C)(C)C(=O)Nc1ncc(S(=O)(=O)c2ccc([N+](=O)[O-])cc2)s1,-0.08,-0.88,-10,nt,81*,-21
CC1=C(C(=O)OCC2CCCO2)C(c2ccc(F)cc2)NC(=O)N1 (stereo not drawn),0.23,0.63,2,0.04,-8,nt
COc1ccccc1NC(=S)NC1CCCCCC1,-0.3,0.29,59*,-0.059,48,-12
O=C(NC1CCN(C(=S)NCc2ccco2)CC1)C12CC3CC(CC(C3)C1)C2,0.07,2,-22,nt,33,2
O=C(CSCc1c(F)cccc1Cl)NCc1cccnc1,0.05,0.77,-10,nt,32,-34
COC(=O)[C@@]1(Cc2ccc(OC)cc2)[C@H]2c3cc(C(=O)N4CCCC4)n(Cc4ccc(OC)c(OC)c4)c3C[C@H]2CN1C(=O)c1ccccc1,-0.89,-0.33,15,-3.6,34,-10
COc1cc(C(C)=O)ccc1Oc1ncnc2c1cnn2-c1ccc(C)c(C)c1,-0.04,-0.86,-6,0.35,-1,nt
Cc1cc(Nc2nc(Cl)c(Cl)cc2Cl)n(-c2ccccc2)n1,0.13,-0.52,65*,-0.041,4,39
COc1ccc(-c2nc(-n3c(C)c(C(C)=O)c(C(C)=O)c3C)sc2C)cc1OC,0.83,nt,-20,-0.32,66*,-59
C#CC(=O)N(c1ccc(OC)c(OC)c1)C(C(=O)NC1CCCC1)c1cccs1 (stereo not drawn),-0.42,nt,3,nt,100*,-212
CCc1c(C)n([O-])c2c([n+]1=O)CCC2,nt,-0.8,17,nt,-9,25
CCOC(=O)c1sc2ncnc(NCc3ccco3)c2c1C,1.3,128*,-4,2.1,3,-122
c1ccc(CN2CCC(Nc3nc(-c4cccnc4)nc4ccccc34)CC2)cc1,-0.16,0.18,6,nt,98*,nt
c1ccc(CSc2snnc2-c2ccccc2)cc1,0.49,nt,24,nt,-6,11
O=C(Nc1ccc2c(c1)OCO2)N1CCN(S(=O)(=O)c2ccc(Cl)cc2)CC1,-1.1,0.25,17,nt,-3,nt
SMILES,Insulin prom up,Cl transport mod,WT yeast gro inh,ROMK primary,L major viab,INS promoter inh
O=C(OCC(=O)N1CCN(C(=O)c2ccco2)CC1)c1cc(-c2ccc(F)cc2)nc2ccccc12,-1.9,-2.1,-1,-0.51,24,nt
O=C(CCC(=O)NNc1nc2ccccc2c2nc(-c3ccccc3)nn12)NCCCN1CCOCC1,0.31,1,-7,nt,-2,0
Cc1ccc(C(C)C)c(OCCn2c(=O)oc3ccccc32)c1,0.56,-0.1,-9,nt,2,20
Cc1cccc(-n2c(=O)[nH]c3c(C(N)=O)nc(CC(C)C)nc32)c1,0.61,nt,46,-0.86,50*,82*
CN(C)c1cccc(C(=O)OCC(=O)N(Cc2ccccc2)C2CCS(=O)(=O)C2)c1 (stereo not drawn),-0.74,-1.3,19,-0.94,1,-17
CCc1ccc(CCC(=O)Nc2ccccc2C(=O)O)o1,-0.28,-1.1,77*,nt,-6,-12
O=C(c1cc([N+](=O)[O-])ccc1N1CCCCC1)N1CCCC1,0.58,-0.039,0,nt,1,45
Cc1sc(NC(=O)Cc2ccc3c(c2)OCO3)nc1-c1ccc2c(c1)CCN2C(=O)c1ccc(F)cc1,-0.8,-0.42,32,0.63,87*,22
